SENP8 block-1: SENP8 protease inhibition. purified SENP8, Z-RLRGG-aminoluciferin cleavage, luminescence. 330,000 compounds, 1.2% hits. inhibition, % at 10 µM; in the data active means inhibition above about 50%
Target sequence (Q96LD8 whole entry, looked up): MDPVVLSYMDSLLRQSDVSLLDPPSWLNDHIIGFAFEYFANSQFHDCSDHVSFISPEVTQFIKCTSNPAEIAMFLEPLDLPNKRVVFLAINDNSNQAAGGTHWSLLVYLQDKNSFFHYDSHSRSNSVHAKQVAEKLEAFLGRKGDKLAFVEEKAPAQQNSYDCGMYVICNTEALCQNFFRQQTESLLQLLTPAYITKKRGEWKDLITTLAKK
SENP7 block: blocks the human protease SENP7. recombinant SENP7, Z-RLRGG-aminoluciferin luminescence, 40 min. inhibition, % at 5 µM. Q9BQF6. 330,000 compounds, 1.5% hits;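 active means inhibition above about 50% at the single test dose, limit read from the data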;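 further: plate controls were DMSO with enzyme for no effect and no enzyme buffer wells for full effect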
SENP6 block: blocks the human protease SENP6; Q9GZR1; Recombinant SENP6 catalytic domain, aminoluciferin luminescence; inhibition, % at 10 µM; 330,000 compounds, 1.8% hits; AID 2599;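 active means inhibition above about 50% at the single tested dose, limit read from the data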;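 further: plate controls were DMSO wells with enzyme for no effect and DMSO wells lacking enzyme for full effect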
Platelet DG rel: modulates dense granule release in human platelets; human platelet-rich plasma, SFLLRN dense granule ATP release, luminescence; inhibition, %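 (compounds screened at 7.5 µM in platelet-rich plasma)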; 300,000 compounds, 0.22% hits; AID 1663;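 active means mean replicate score, as percent of positive control, at or above 50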
SENP8 block-2: SENP8 (human) protease inhibition; recombinant SENP8, Nedd8 substrate fluorescence; 360,000 compounds, 0.64% hits; Q96LD8; inhibition, % at 20 µM; AID 602440; in the data active means inhibition mostly above about 40%, no sharp cut-off; inactive means mostly below about 27%
SENP8 confirm: human SENP8 inhibition, confirmed; 6,200 compounds, 40% hits; AID 488912; Recombinant SENP8, Z-RLRGG-aminoluciferin luminescence, 60 min; shares compounds with SENP7 block; inhibition, % at 12.5 µM;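 active means mean inhibition across replicates above about 50%, limit read from the data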
SENP6 confirm: confirmation of human SENP6 protease inhibitors | shares compounds with SENP7 block | 6,200 compounds, 58% hits | recombinant SENP6, Z-RLRGG-aminoluciferin luminescence | inhibition, % at 12.5 µM
SENP7 conf: human SENP7 inhibition, confirmed; recombinant SENP7, Z-RLRGG-aminoluciferin luminescence, 40 min; inhibition, % at 12.5 µM; 6,200 compounds, 69% hits; shares compounds with SENP7 block; AID 488917
Casp3 SENP sel: selectivity test for SENP inhibitors: human caspase-3 inhibition | shares compounds with SENP7 block | purified caspase-3, Z-DEVD-aminoluciferin luminescence, 60 min | inhibition, % at 12.5 µM | 6,200 compounds, 60% hits | AID 488918;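 active means mean inhibition above about 50%, limit read from the data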;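 further: plate controls were enzyme with DMSO for no effect and wells without caspase-3 for full effect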
Target sequence (P42574 28-227 limits assumed): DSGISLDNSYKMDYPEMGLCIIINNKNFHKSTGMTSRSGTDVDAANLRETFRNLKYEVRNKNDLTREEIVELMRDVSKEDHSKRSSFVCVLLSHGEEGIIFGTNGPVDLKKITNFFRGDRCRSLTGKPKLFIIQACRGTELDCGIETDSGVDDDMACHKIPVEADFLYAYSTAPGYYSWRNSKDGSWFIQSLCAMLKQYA
SENP luc ctr: counter-screen for SENP inhibitors: luminescence interference. 6,200 compounds, 39% hits. inhibition, % at 12.5 µM. shares compounds with SENP7 block. AID 488919. Pre-incubated SENP8/Z-RLRGG-aminoluciferin, luciferase luminescence interference;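 active means mean inhibition above about 50% when retested at one dose, limit read from the data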;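 further: plate controls were DMSO wells with completed reaction for no effect and substrate without enzyme for full effect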
Active calls of the source: *; ? = inconclusive; · = no result shown. Shown are actives, neighbours in structure and some others; about 2.4% of the full set was active somewhere.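 How the source made its calls, unless noted: active means mean inhibition above about 50% in the one-dose retest (limit read from the data); inactive means the rest.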

SMILES	SENP8 block-1	SENP7 block	SENP6 block	Platelet DG rel	SENP8 block-2	SENP8 confirm	SENP6 confirm	SENP7 conf	Casp3 SENP sel	SENP luc ctr
Nc1cccc2cnccc12	89*	-13	91*	·	-22	-26	19	6	-5	-6
O=C(COc1ccccc1Br)Nc1ccccc1C(F)(F)F	-1	-8	5	-4	1	·	·	·	·	·
O=C(CCCOc1ccccc1)NC(=S)Nc1ccccc1	-4	-5	-7	-5	2	·	·	·	·	·
COc1c(Cl)cccc1-c1cn2ccccc2n1	89*	93*	93*	24	-413	93*	93*	101*	92*	44
CNC(=O)c1csc(-c2cccs2)n1	-22	-6	-10	-2	5	·	·	·	·	·
Cc1ccc(NC(=O)c2ccccn2)c(Br)c1	72*	73*	82*	11	10	66*	83*	79*	64*	34
CC(=O)c1c(C)oc2ccc(OCc3ccccc3)cc12	34	33	55*	4	10	31	29	68*	24	16
COc1ccc(CCC2=NCCN2C(CC(C)C)c2nc3ccccc3[nH]2)cc1 (stereo not given)	·	·	·	·	17	·	·	·	·	·
CCOc1cccc(CNc2ccc(O)cc2)c1OCc1ccc(Cl)cc1	-3	21	-6	1	30	·	·	·	·	·
COc1ccccc1NC(=O)c1nc[nH]c1C(=O)Nc1ccccc1OC	0	0	-6	5	16	·	·	·	·	·
O=C(N/N=C/c1ccc(O)cc1)Nc1cccc2nsnc12	-10	-4	2	5	-64	·	·	·	·	·
COC(=O)c1cc(COc2ccc3c4c(c(=O)oc3c2)CCCC4)c(C)o1	0	6	5	-3	-287	·	·	·	·	·
Oc1cccc2c(NC(=S)Nc3ccc(OC(F)F)cc3)cccc12	80*	49	94*	12	-190	-4	15	2	5	15
CCOC(=O)CNC(=O)CSc1ncnc2c1cnn2-c1ccc(OC)cc1	68*	35	70*	0	3	10	47	32	75*	12
Cc1nc2ccc(NC(=O)c3cc(Cl)ccn3)cc2s1	60*	68*	74*	12	2	11	30	59*	37	8
CCN(C(=O)CSc1nnc(-c2ccccc2OC)n1N)c1c(N)n(Cc2ccccc2)c(=O)[nH]c1=O	·	·	·	·	2	·	·	·	·	·
COc1cc2sc3cc(NCCCN4CCOCC4)ccc3c(=O)c2cc1OC	43	75*	69*	·	-463	-10	-4	-2	17	29
Cc1cccc(NC(=O)C(Cc2ccccc2)c2nn[nH]n2)c1C (stereo not given)	-10	4	-28	3	13	·	·	·	·	·
O=C(Nc1cccc(C(=O)O)c1)Nc1cccc2ccccc12	9	3	27	-9	-53	·	·	·	·	·
CCCOC(=O)c1ccc(NC(=O)c2ccoc2C)cc1	89*	93*	95*	?	17	94*	95*	101*	92*	66*
CCOC(=O)Cc1csc(NC(=O)c2cc3ccccc3o2)n1	18	29	10	5	-23	·	·	·	·	·
CCOc1cc(C(=O)Nc2cccnc2)cc(OCC)c1OCC	5	-4	18	4	2	·	·	·	·	·
CCN(CC(=O)NCc1cccs1)C(=O)c1cccc(Cl)c1	7	4	-4	·	0	·	·	·	·	·
